Experiment [1] deals with Glutathione peroxidase 1 (Homo sapiens) (UniProt P07203). The experiment can be described thus: Primary qHTS Assay for Inhibitors of Recombinant Selenoprotein Glutathione Peroxidase 1 (GPX1) (AID 1845191). Also: nearly all actives have a fitted effect of over 65% in size. Also: potency is read from the fitted curve at half-maximal effect. As to activity, negative = inhibition: % is scaled to controls: 0 for no effect and ±100 for the full control effect. An outline of the steps:
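NADPH consumption tracked by fluorescence at 340/450 nm between t=0 and t=15 min, room temperature. Final mix: 10 nM GPX1, 100 nM glutathione reductase, 1 mM GSH, 0.5 mM NADPH, 0.5 mM cumene hydroperoxide, 0.01% BSA; 30 min compound–enzyme preincubation.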

The target in experiment [2] is Phospholipid hydroperoxide glutathione peroxidase GPX4 (Homo sapiens) (UniProt P36969). Briefly: Primary qHTS Assay for Inhibitors of Recombinant Selenoprotein Glutathione Peroxidase 4 (GPX4) (AID 1845192). Also: nearly all actives have a fitted effect of over 65% in size. Also: potency is read from the fitted curve at half-maximal effect. As to activity change, negative = inhibition: series mostly up to about 50 µM; % is scaled to controls: 0 for no effect and ±100 for the full control effect. Put shortly: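 NADPH consumption followed by fluorescence at 340/450 nm, t=0 and after 15 min at room temperature. Reaction started with cumene hydroperoxide (0.5 mM final) after 30 min compound–GPX4 preincubation; final 200 nM GPX4, 100 nM GR, 1 mM GSH, 0.5 mM NADPH.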

Experiment [3] addresses Luciferin 4-monooxygenase (Photinus pyralis) (UniProt P08659). Briefly: Primary firefly luciferase (FLuc) qHTS assay for identification of artifact compounds. (AID 1845220). Also: nearly all actives have a fitted effect of over 60% in size. Also: potency is read from the fitted curve at half-maximal effect.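 As to activity change, negative = inhibition: series mostly up to about 54 µM; plate controls were DMSO vehicle for no effect and no enzyme for full effect.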 Put shortly:
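FLuc 10 nM; luciferin 10 uM; ATP 10 uM; Tris-acetate pH 7.6, Mg-acetate 10 mM; 15 min RT preincubation; 5 min reaction; luminescence.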
On the technique in general: Quantitative high-throughput screening tests each substance at several concentrations.

Experiment [4] in a line: Primary fluorescence-based thiol-reactive (MSTI) qHTS assay for identification of artifact compounds. (AID 1845221).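 Also: series mostly up to about 54 µM; thiol-reactive compounds lower the probe fluorescence signal; nearly all actives have a fitted effect of over 65% in size.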 Put shortly:
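In PBS pH 7.4 with 2% DMSO, each compound met 4 uM MSTI for one hour at ambient temperature, shielded from light, before fluorescence detection.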

The test system of experiment [5] is Nanoluciferase (engineered Oplophorus gracilirostris luciferase). The experiment can be described thus: Primary Nanoluciferase (NLuc) qHTS assay for identification of artifact compounds. (AID 1845222).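 Also: NLuc secreted into diluted conditioned medium of S16 cells; series mostly up to about 54 µM; 0% = DMSO and -100% = no enzyme.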 An outline of the steps: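 NLuc from S16 cell medium (1:55) plus test compounds, 15 min, room temperature. Luminescence after Nano-Glo (1:100) addition, 5 min.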

Experiment [6] in a line: Primary redox qHTS assay for identification of artifact compounds. (AID 1845223).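 Also: 0% = DMSO and 100% = reference compound.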 Put shortly:
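Redox-cycling detection via DTT (250 uM final) oxidation coupled to Amplex Red (25 uM)/HRP (250 mU/mL) in HBSS. 15 min preincubation plus 30 min after DTT, room temperature. Ex/Em 525/598 nm; 4-parameter Hill fit against DMSO and 10 uM DA3003.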

This is an account of results in PubChem BioAssay (NCATS).

Several values for one entry are separate records, joined by “and”; a condition that tells them apart may be missing. Identical values can stand only once. Values without a mark were called inactive. Inconclusive results are not listed. Activity calls are given as the source filed them. Calls follow the shape of the dose curve; as a rule, active = well fitted curve in the direction sought with a large enough effect; inconclusive = small, poorly fitted or top-dose-only effect, or another doubt; inactive = no such curve, though single readings can be large; an effect the other way counts as inactive or inconclusive.

Phospholipid hydroperoxide glutathione peroxidase GPX4 (Homo sapiens), sequence (P36969 whole entry, looked up): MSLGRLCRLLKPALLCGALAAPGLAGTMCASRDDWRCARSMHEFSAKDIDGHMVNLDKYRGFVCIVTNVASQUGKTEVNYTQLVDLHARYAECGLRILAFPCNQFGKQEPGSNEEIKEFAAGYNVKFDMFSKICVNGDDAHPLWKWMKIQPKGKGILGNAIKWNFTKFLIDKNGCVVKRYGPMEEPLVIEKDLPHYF
Glutathione peroxidase 1 (Homo sapiens), sequence (P07203 whole entry, looked up): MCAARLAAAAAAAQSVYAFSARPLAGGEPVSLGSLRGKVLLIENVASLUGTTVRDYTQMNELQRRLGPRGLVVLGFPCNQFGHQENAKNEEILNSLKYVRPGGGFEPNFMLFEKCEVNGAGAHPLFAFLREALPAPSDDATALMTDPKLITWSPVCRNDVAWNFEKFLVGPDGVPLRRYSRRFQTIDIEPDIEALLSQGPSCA

`Nc1nc2c(nc(Br)n2[C@@H]2O[C@@H]3COP(=O)(O)O[C@H]3[C@H]2O)c(=O)[nH]1`: the Potency entry in experiment [1], in experiment [2], in experiment [3], in experiment [4], in experiment [5] and in experiment [6] was “inactive” each time.
`CCC(C)CNCC(=O)N1CCC2SC=CC2C1COc1cccc(C)c1` (stereo not given): the Potency entry in experiment [1], in experiment [2], in experiment [3], in experiment [4], in experiment [5] and in experiment [6] was “inactive” throughout.
For `CCn1nc(C2CCN(C(=O)CCO)CC2)nc1-c1cnc(N)c(-c2nnc(C(C)(C)C)o2)n1`, the Potency is 20.2 µM (active) and 20.5 µM (active) in experiment [1]; 14.3 µM (active) in experiment [2]. For the same compound, the Potency result in experiment [3], in experiment [4], in experiment [5] and in experiment [6] was “inactive” throughout.
Regarding `COc1ccc2[nH]c(=O)c3c(c2c1)OC(C)(C)C=C3`, the Potency entry in experiment [1], in experiment [2], in experiment [3], in experiment [4], in experiment [5] and in experiment [6] was “inactive” throughout.
For the compound `COc1c(C)cc(NC(=O)c2nn(Cc3ccc(F)cc3)c3c2CN(C(=O)c2ccc[nH]2)C[C@]3(C)C(N)=O)cc1C`, the Potency result in experiment [1] and in experiment [2] was “inactive” each time. The activity change, negative = inhibition in experiment [3] was 2.65% [at 11.6 µM]. In experiment [4], the activity change, negative = thiol reactive is 108% [at 11.5 µM]. The activity, negative = inhibition in experiment [5] is 0.489% [at 11.6 µM]. In experiment [6], the redox activity (% of DA3003) is 7.9% [at 11.5 µM].
Consider `C=C(C=O)[C@]1(O)C[C@@]2(C)C(=CC1=O)C=C[C@H](OC(=O)/C=C/C=C/[C@H](C)CC)[C@@H]2C`, for which the Potency result in experiment [1], in experiment [2], in experiment [3], in experiment [4], in experiment [5] and in experiment [6] was “inactive” in each case.
Turning to `CC12CCC(OC3OC(CO)C(O)C(O)C3OC3OC(CO)C(O)C(O)C3O)CC1CCC1C2CCC2(C)/C(=C3/COC(=O)C3)CCC12O` (stereo not given), the Potency result in experiment [1], in experiment [2], in experiment [3], in experiment [4], in experiment [5] and in experiment [6] was “inactive” throughout.
Regarding `CC(C)C[C@@H]1NC(=O)[C@@H](Cc2ccccc2)NC(=O)C(CCCCCC(=O)C2CO2)NC(=O)[C@@H]2CCCCN2C1=O` (stereo not given in full), the Potency entry in experiment [1], in experiment [2], in experiment [3], in experiment [4], in experiment [5] and in experiment [6] was “inactive” each time.
Turning to `CCO[C@H]1CN(C2CCC(O)(c3ccc4c(c3)OCO4)CC2)C[C@@H]1NC(=O)CNC(=O)c1cccc(C(F)(F)F)c1` (stereo not given in full), the Potency result in experiment [1], in experiment [2], in experiment [3], in experiment [4], in experiment [5] and in experiment [6] was “inactive” throughout.
Regarding `CC(=O)NC(C(=O)O[C@H]1CCC(C)(C)[C@@H]2CC=C3C(=O)OCC3(O)[C@@]12C)C(C)C` (stereo not given in full), the Potency entry in experiment [1], in experiment [2], in experiment [3], in experiment [4], in experiment [5] and in experiment [6] was “inactive” in each case.
In the case of `Cc1ccc(C)c(NS(=O)(=O)c2cc(C(=O)Nc3ccccc3-c3ccccc3)ccc2C)c1`, the Potency result in experiment [1], in experiment [2], in experiment [3], in experiment [4], in experiment [5] and in experiment [6] was “inactive” each time.
With `COc1cc2nc(C3CC3)nc(N3CCN(c4ccccc4OC)CC3)c2cc1OC`, the Potency result in experiment [1], in experiment [2], in experiment [3], in experiment [4], in experiment [5] and in experiment [6] was “inactive” throughout.
With `O=C(C(Cc1cccc(C(F)(F)F)c1)NS(=O)(=O)c1cc(F)c2c(c1)CCNC2)N1CCCC1` (stereo not given), the Potency entry in experiment [1], in experiment [2], in experiment [3], in experiment [4], in experiment [5] and in experiment [6] was “inactive” each time.
Turning to `CC(=O)O[C@@H]1[C@@H](O)[C@H](O[C@@H]2[C@@H](O)[C@@H](O)[C@H](O[C@H]3[C@H](O[C@H]4[C@H](O[C@H]5CC[C@@]6(C)C(CC[C@]7(C)C6CC=C6[C@@H]8CC(C)(C)CC[C@]8(C(=O)O)CC[C@]67C)[C@]5(C)CO)O[C@H](CO)[C@@H](O)[C@@H]4O)OC[C@@H](O)[C@@H]3O)O[C@H]2C)OC[C@H]1O` (stereo not given in full), the Potency entry in experiment [1] and in experiment [2] was “inactive” each time. Moreover, in experiment [3], the activity change, negative = inhibition is -4.72% [at 11.6 µM]. The activity change, negative = thiol reactive in experiment [4] is 377% [at 11.5 µM]. Besides, the activity, negative = inhibition in experiment [5] was 1.48% [at 11.6 µM]. Also, the redox activity (% of DA3003) in experiment [6] is 0.129% [at 11.5 µM].
For `CC(C)n1nc(C#Cc2ccccc2)c2c(N)ncnc21`, the Potency result in experiment [1], in experiment [2], in experiment [3], in experiment [4], in experiment [5] and in experiment [6] was “inactive” in each case.
Regarding `Cc1ccc(-c2cn3c4c(sc3n2)CCCC4)cc1`, the Potency result in experiment [1], in experiment [2], in experiment [4], in experiment [5] and in experiment [6] was “inactive” throughout. In experiment [3], the Potency is 0.19 µM (active).
Turning to `CCc1ccccc1OC[C@@H](O)CN[C@H]1CCCc2ccccc21`, the Potency result in experiment [1], in experiment [2], in experiment [3], in experiment [4], in experiment [5] and in experiment [6] was “inactive” throughout.
On to `COc1ccc(Oc2c(Cl)cnn(-c3cc(C)cc(C)c3)c2=O)cc1`, for which the Potency result in experiment [1], in experiment [2], in experiment [3], in experiment [4], in experiment [5] and in experiment [6] was “inactive” each time.
With `Cc1csc2c(N[C@@H](C)CN3CCN(S(=O)(=O)c4ccc(Cl)c(Cl)c4)CC3)ncnc12`, the Potency result in experiment [1], in experiment [2], in experiment [3], in experiment [4], in experiment [5] and in experiment [6] was “inactive” each time.
Turning to `Cc1cccc(C#Cc2cc(F)cc(C#N)c2)n1`, the Potency entry in experiment [1], in experiment [2], in experiment [3], in experiment [4], in experiment [5] and in experiment [6] was “inactive” throughout.
